System: RARg homodimer (NR concentration 270 nM)
Experiment: PBM binding z-score (relative to random genomic background probes); higher = stronger binding; sequences stand for … in GC…GCGATTGACAGCGTAGAATGAAGG
Procedure, shortened: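 Custom Agilent 4×180K protein-binding microarrays carried double-stranded probes. Their 34-nt variable regions held direct-repeat seeds, single-nucleotide variants, half-site ablations and random human genomic background sequences. Arrays were incubated 1 h with ligand-free nuclear receptor dimers in PBS pH 7.4, 2% milk, 0.02% Triton X-100, 1 mM DTT, 0.2 mg/mL BSA and 0.4 mg/ml salmon testes DNA. Antibodies against each partner (one per run) detected binding, and scanned fluorescence was regression-normalized. Binding z-scores use random background probes as reference.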

| Sequence | PBM binding z-score |
| --- | --- |
| ACTATTAGTTGACACGAGGGCAACCGATAGGTTG | 1.34 |
| TCATTTAGGTAAAAGGTGAAAGTCGGTGTGGTAA | 1.04 |
| ACTAGCAAGCCAAGTTTGGGTCACTCAAACAAAG | 0.562 |
| AAAATGAGGTTATACGTAGATCAGGGAAGAAAGT | 1.14 |
| CATGCAGGGTCAGCTAGGCCAGAGTAGGGACGGC | 5.06 |
| GTACCAAGGTTAATAGGTCGTTGATGAGTAGGCG | 2.07 |
| GCTTGTAGATCAAGGTTAAGGAAGACTAAGCTAA | 0.222 |
| CGAACTAGGTCATTTACAGGACAGTGAATAGTAA | 4.09 |
| CGAACTAGGTCAGAACAGGACAGTGAAGGATGAT | 3.34 |
| TCTCGGAGGACACGAAAGATCAGAGCTCGACATC | 1.18 |
| GGAACGAGTGCATTCGAGTTGATAGCATGGCGAT | 0.0126 |
| TTCCCAAGGTGAAAGGTCGTTGATGCACGCCTTG | 2.13 |
| ACTCGGAGGACCAAGGTCAGAGCTACGCCAGTGA | 2.61 |
| TGAATGAGCTTATAAGATCAGGGAACGTTGCAAA | -0.288 |
| TATACAGGGTCAAAGGCCAGAGTACGAATGTCGA | 5.12 |
| TCGTATAGGTAAAGGTGAAAGTCGAACGATATGA | 1.35 |
| TTACCAAGGAGAAAGGTCGTTGATGCACGCCTTG | 0.929 |
| CAGCCTAGGTCAAGGCCAGTATAGGAGGAACGTT | 4.9 |
| TCGAGTAGGTTAGTCGGGGCATTCATCCAACATA | 0.214 |
| ACAGACCGGTGAGTGAAGGTAACTCAGCTGGACG | -0.11 |

| Sequence | PBM binding z-score |
| --- | --- |
| CTTAGCAGGCCAATCTGGGTCACTCAAGGCTTGA | 1.3 |
| ATCTCGAGGTAACAAGTTCAGTGAAAGAGAGGAC | 1.42 |
| GCGACTGGTGCAAAGCAGGTTACCATAAGGTTGG | -0.317 |
| TAGCCTAGGTCGGATCGGGCCAGTATACGCTATA | 0.282 |
| GCTTGTAGATCAAGATTAAGAAAGACTAAGCTAA | -0.206 |
| CAAACTAGGTCAGAGAGGTCAAAGTCCGTGCGTA | 6.79 |
| TAGCCTGGGTCATGCGGGCCAGTATAGTGTCGGC | 3.37 |
| CAACCAAGGTGAACAAGGTCGTTGATTACTATTC | 1.64 |
| TATACAGGGTCAAAGGCCACAGTACGAATGTCGA | 5.62 |
| AGTCAAAGTTCAATAGGTAACGTAAGATTCAGCT | 5.37 |
| CAAACAGGGTCAGCTAGGCCAGAGTAGGGACGGC | 4.56 |
| TGTCAAAGTTCAAAGGTAACGTAAGTATCCACAC | 6.19 |
| TAGTCTAGGTCAGATCGGGCCAGTATACGCTATA | 3.51 |
| TCTCGGAGGACACGAAAGGTAAGAGCTCGACATC | 1.6 |
| AGTCAAAGTTCATCTAGGTAAGGTAAGATATGCT | 5.79 |
| CGTCCAAGGTCAAAGGGCAGTGAAGAGATGACGG | 6.29 |
| TAGCCTAGGTCTTTGGGCCAGTATAGTACGCATC | -0.164 |
| TTACCAGGGTGAAAGGTCGTTGATGCACGCCTTG | 1.48 |
| CGTCCAAGGTCAGAGAGGTCAATGAATGCCGAGT | 7.52 |
| TCATATAGGTAATACAGGTGAAAATCGGCATCTA | 0.82 |

From the supplement of paper PMC6555819
